Assay outcomes deposited in PubChem by Bradner/Qi Labs at DFCI.
CBX7 AlphaScr = CBX7 inhibition, primary AlphaScreen | O95931 | normalised signal (fraction of DMSO) (no concentration beside the values) | AlphaScreen His6-CBX7 / biotin-H3K27me3 peptide binding; hits give low values | actives 1.1% (n = 66,000); in the data active = normalised signal below about 0.5
Target sequence (O95931 whole entry, looked up): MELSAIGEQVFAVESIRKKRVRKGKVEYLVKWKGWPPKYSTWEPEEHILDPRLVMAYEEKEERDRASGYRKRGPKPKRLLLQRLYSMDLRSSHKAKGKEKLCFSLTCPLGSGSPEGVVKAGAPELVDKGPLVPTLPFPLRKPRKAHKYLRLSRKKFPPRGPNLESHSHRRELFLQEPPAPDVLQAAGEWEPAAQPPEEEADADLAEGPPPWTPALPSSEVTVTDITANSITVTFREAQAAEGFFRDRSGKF
A number is an active result; 0 = inactive. The sample as a whole holds a higher share of hits than the screen did.

SMILES	CBX7 AlphaScr
COc1ccc(N2CCN(c3oc(COc4ccc(C)cc4)nc3C#N)CC2)cc1	0.48
CCOc1ccc(Sc2cc(C(=O)NCc3cccnc3)c3ccccc3n2)cc1	0
COc1ccc(OC)c(NC(=O)c2nn(-c3ccc(OC)cc3OC)c(=O)c3ccccc23)c1	0
Cc1ccc(S(=O)(=O)Nc2cccc3cccnc23)cc1	0.085
O=C(O)CCSc1nccn1Cc1ccccc1	0
COc1ccc(-c2nc(-c3cccs3)[nH]c2-c2ccccc2)cc1OC	0
CCCCCn1c(=O)[nH]c2cc(C(=O)NCc3ccc(Cl)cc3)ccc2c1=O	0
CCN(CC)S(=O)(=O)c1ccc(C(=O)Nc2nnc(-c3ccccc3Cl)o2)cc1	0
CCCc1ccc(-c2nc(Cc3ccccc3)no2)cc1	0
CCN(Cc1ccccc1)S(=O)(=O)c1ccc2oc(C(=O)O)c(C)c2c1	0
CCC(=C(c1ccc(OC)cc1)c1ccc(OC)cc1)c1cn(CC(O)CN2CCOCC2)c2ccccc12 (stereo unspecified)	0.41
CC1(C)CC(=O)c2cc(C(=O)Nc3ccc(Br)cc3)c(=O)n(-c3ccccc3)c2C1	0
CCN(CCCNC(=O)c1cc(-c2ccncc2)nc2ccccc12)c1ccccc1	0.314
CC(c1cccnc1)N(CCN(C)C)C(=O)Nc1ccccc1 (stereo unspecified)	0
CCOC(=O)c1sc2nc(Cc3ccccc3)nc(N3CCN(c4ccccc4)CC3)c2c1C	0
COc1ccc(N2CCN(C(c3cccs3)C(C)NS(=O)(=O)c3ccc(C)cc3)CC2)cc1 (stereo unspecified)	0
CCOc1ccccc1NC(=O)CCC(=O)Nc1ccc2nc(N3CC(C)CC(C)C3)cc(C)c2c1 (stereo unspecified)	0
Cc1nn(CC(O)Cn2c(C)c(C)c3ccccc32)c(C)c1Br (stereo unspecified)	0.44
CCOC(=O)c1[nH]cnc1C(=O)Nc1ccccn1	0.19
COc1ccc(NC(=O)CC2Nc3cc(C)c(C)cc3NC2=O)cc1 (stereo unspecified)	0
CCOc1ccc(CNC(=O)CCCc2cn(C)c3ccccc23)cc1OC	0
Cc1ccc(NC(=O)CCCN2C(=O)c3cccnc3C2=O)cc1F	0
O=C(CN1CCCC1)Nc1c2c(nc3c1CCC3)CCC2	0.27
CCOc1ccc(CNc2ccc3c(c2)ncn3-c2ccc(OC)cc2)cc1	0
COc1ccc(C)cc1S(=O)(=O)NCCc1c(C)[nH]c2ccc(Br)cc12	0
SMILES	CBX7 AlphaScr
O=[N+]([O-])c1ccc(-c2cn(-c3ccccc3NCc3ccccc3)cn2)o1	0.48
Cc1c(-c2ccccc2)nc2sc3c(c2c1N)CCCC3	0.474
Cc1ccc(C)c(N2CCN(C(=O)c3cnn4c(C)c(Cc5ccccc5C)c(C)nc34)CC2)c1	0
COc1ccc(-c2csc(Nc3ccccc3OC)n2)cc1	0
COc1cc(NC(=O)COc2ccccc2C(C)C)c(OC)cc1Cl	0
COC(=O)c1ccc(Nc2nc(N3CCN(C)CC3)c3ccccc3n2)cc1	0
COc1ccc(CNC(=O)CCc2cn(C)c3ccccc23)c(OC)c1	0
Cc1nc2c(C(=O)NCCc3ccccc3)cnn2c(C)c1Cc1ccc(F)cc1	0
CCOC(=O)c1cnc2c(OC)cccc2c1Nc1cccc(Cl)c1	0
CCCCSCCCNC(=O)CSCc1nc(-c2ccccc2Cl)oc1C	0
O=C(O)c1c[nH]c2ccc(S(=O)(=O)N3CCCCC3c3cccnc3)cc2c1=O (stereo unspecified)	0.4
CCCCCCCNC(=O)COc1ccc2c(c1)C(=O)CC(C)(C)O2	0
O=C1CC(CCC(=O)NC2CCCCC2)c2ccccc2N1 (stereo unspecified)	0
COc1ccc(NC(=O)CSc2nccn2-c2ccc(OC)cc2)cc1	0
CC(=O)N1CCC(N(CCC(C)C)C(=O)Nc2ccccc2)CC1	0
Cc1ccc(NC(=O)C2(N3CCC4(CC3)OCCO4)CCCCC2)cc1	0
CCCc1ccc(C(C)NC(=O)c2cc(C)on2)cc1 (stereo unspecified)	0
COC(=O)c1c[nH]n2c(NC3CCC(C)CC3)c(-c3ccc(F)cc3)nc12 (stereo unspecified)	0.251
Fc1ccc(Nc2nc(-c3ccccc3F)nc3ccccc23)cc1Cl	0
O=C(CN1CCCCCC1)Nc1c2c(nc3c1CCC3)CCCC2	0.0744
COc1ccc(Nc2cc(C(=O)NC3CCCCCC3)c3ccccc3n2)cc1	0
Cc1ccccc1NC(=O)C1c2ccccc2C(=O)N2CCc3ccccc3C12 (stereo unspecified)	0
Cc1ccc2c(c1)-c1c(cnn1CC(=O)Nc1ncccc1C)CO2	0
CC12CC(c3ccccc3O1)C(c1nc3ccccc3[nH]1)C(=O)N2 (stereo unspecified)	0
Cn1cnc(S(=O)(=O)NCc2ccccc2)c1	0
SMILES	CBX7 AlphaScr
COC(=O)c1ccc(Oc2nc(-c3cccnc3)nc3ccccc23)cc1	0
Cc1ccccc1-n1c(/C=C/c2cn(Cc3ccccc3)c3ccccc23)nc2ccccc2c1=O	0
CCN(c1ccccc1)S(=O)(=O)c1ccc(C(=O)Nc2nnc(C)o2)cc1	0.0517
Cc1onc(-c2c(Cl)cccc2Cl)c1C(=O)NCC1CCCO1 (stereo unspecified)	0
COc1ccc(NC2c3ccccc3C(=O)N2Cc2ccccc2Cl)cc1OC (stereo unspecified)	0
Cc1ccc2nc(-c3ccncc3)c(Nc3ccccc3C)n2c1	0
CCCCNc1c(N2CCCC(C(=O)OCC)C2)c(=O)c1=O (stereo unspecified)	0
COc1ccccc1Nc1nc(-c2ccc(-c3ccccc3)cc2)cs1	0
O=C(NC1CCCC1)C1CCCN(C(=O)c2cnn(-c3ccccc3)c2-n2cccc2)C1 (stereo unspecified)	0
COc1ccccc1NCC(O)Cn1c2ccc(Br)cc2c2cc(Br)ccc21 (stereo unspecified)	0
Cc1ccc(OCC(=O)N(Cc2nc(-c3ccc(Cl)cc3)no2)C(C)C)c(C)c1	0
COc1cc2c(cc1OC)C1C(C(=O)Nc3ccc(Cl)cn3)c3ccccc3C(=O)N1CC2 (stereo unspecified)	0
Cc1ccc(NC(=O)C2c3ccccc3C(=O)N3CCc4ccccc4C23)nc1 (stereo unspecified)	0.3
COc1ccc(Nc2nc(-c3ccccc3F)nc3ccccc23)c(OC)c1	0
C#CCOc1ccc(-c2nnc(Nc3ccc(O)cc3)c3ccccc23)cc1	0
CCOc1ccc(Nc2nc(-c3ccc(Cl)c(Cl)c3)cs2)cc1	0
CCc1ccccc1NS(=O)(=O)c1cnc[nH]1	0
COc1cccc(-n2ccnc2SCC(=O)Nc2cccc(C(F)(F)F)c2)c1	0
COCc1nnc(NC(=O)c2ccc(S(=O)(=O)N3CCCC(C)C3)cc2)o1 (stereo unspecified)	0
CCc1ccccc1NC(=O)C1CCN(c2nnc(-n3cccc3)s2)CC1	0
Cc1ccccc1Nc1c(-c2ccccn2)nc2ccc(Cl)cn12	0
Cc1c(Cl)cccc1Nc1nc(-c2cccs2)cs1	0
COc1ccc(-n2nc(C(=O)Nc3ccc(OC)c(Cl)c3)c3ccccc3c2=O)c(OC)c1	0
O=C(CCc1cn(Cc2ccccc2)c2ccccc12)NCc1ccccc1Cl	0.489
O=C(CN1CCN(c2ccccc2)CC1)Nc1c2c(nc3c1CCC3)CCCC2	0
SMILES	CBX7 AlphaScr
Cc1cc(N2CCC(C(=O)NCCCOC(C)C)CC2)n2nc(C)c(-c3ccc(Cl)cc3)c2n1	0
COc1ccc(Nc2nc3nonc3nc2NCc2ccco2)cc1	0
C=C(C)Cn1c(C2CC(=O)N(c3ccc(C)c(Cl)c3)C2)nc2ccccc21 (stereo unspecified)	0
NC(=O)c1ccc(-n2nnnc2SCC(=O)Nc2ccccc2)cc1	0
CCn1c(SCC(=O)Nc2ccccc2F)nnc1-c1c[nH]c2ccccc12	0
Cc1cc(N2CCC(C(=O)NCc3ccccn3)CC2)n2nc(C)c(-c3ccc(Cl)cc3)c2n1	0
